In all, about 69,000 compounds went through this assay and about 8,600 (12%) showed an effect of 50% or more. This excerpt belongs to a sample that is enriched for strong results.

In this assay the test system is Plasmodium berghei. The experiment in a line: Screen against P. berghei liver stage (PbLuc), transformed with Luciferase, at 10uM. The conditions noted are these: tested at 10 uM. Format: functional, HepG2.
As for `COC(=O)c1ccc(N2CCN(CCS(C)(=O)=O)C(C)C2)cc1` (configuration not stated), the INHIBITION is reported as 0.411%. To `CCCN1CCC(CNC(=O)C2(c3ccccc3)CCC2)C1` (configuration not stated) belongs 42.9%. On to `CCN(CC)Cc1nc2c(o1)CN(S(=O)(=O)c1cccs1)C2`, for which the INHIBITION came out at 57.5%.

Regarding `CC(C)CCc1nc(CNCC2CN(C)CCO2)cs1` (configuration not stated), the INHIBITION is reported as -21.9%.

In the case of `CNC(=O)CCN1CCC(c2nnc(Cn3cccn3)n2C2CC2)CC1`, the INHIBITION is -0.71%. To `CC(=O)N1CCCN(CC(C)(O)c2cccc(C(F)(F)F)c2)CC1` (configuration not stated) belongs 64.5%; to `COC(=O)c1ccc(N2CCN(C(=O)C(C)C)C(C)C2)cc1` (configuration not stated), -37.6%; to `Cc1ncsc1C(=O)N(Cc1ccccn1)C1CC1`, -2.95%. Regarding `Oc1nc(C2CC2)nc2c1nnn2C1CCN(Cc2ccoc2)CC1`, the INHIBITION turned out to be 12.25%.

As for `Cc1nnc(SCC(=O)NCC(c2ccccc2Cl)N(C)C)s1` (configuration not stated), the INHIBITION is reported as -18.5%. To `O=C(Cc1ccccc1F)N1CCN(C(=O)c2cccc(F)c2)CC1` belongs 27.6%; to `CC(C)CN1CCN(C(=O)NCc2cccnc2-n2cccn2)CC1`, 11%; to `Cc1occc1C(=O)N1C[C@@H]2[C@@H](C1)OCC(=O)N2Cc1cccnc1`, -6.23%. To `COCC1CC2(CCN(CC3CC3)CC2)CN1Cc1ccccn1` (configuration not stated) belongs 13.1%; to `Cc1ccc(CN2CC[C@H](c3nc4cccc(C(N)=O)c4[nH]3)C2)cc1`, 59.2%.

Regarding `O=C(COCC(F)(F)F)N1CCCC(n2cccn2)C1` (configuration not stated), the INHIBITION is 39.5%.

Consider `CN(C)C1COC2(CCN(Cc3ccncc3)CC2)C1` (configuration not stated), for which the INHIBITION was found to be 29.9%. For the compound `CNc1ncc(CN(C)C(=O)[C@@]23CNC[C@@H]2CN(C(=O)C2CC2)C3)cn1`, the INHIBITION amounted to -149%. To `CSc1nc(N)cc(N2C[C@H]3CC[C@@H](C2)N(CC2CC2)C3=O)n1` belongs -65%; to `CN(Cc1ccco1)C(=O)C1CSCN1C(=O)c1cccs1` (configuration not stated), -31.8%; to `Cc1ccc2nc(C)cc(C(=O)N3C[C@H]4CCC[C@@]4(CO)C3)c2c1`, 75.7%. With `Fc1cccc(N2CCCC3(C2)CN(c2cnccn2)CCO3)c1` (configuration not stated), the INHIBITION is listed as 23.3%. To `CCN(C)c1ncnc2c1CCN(C(=O)c1ccccn1)CC2` belongs -54.5%; to `CCN(C)S(=O)(=O)N1CCC(C(O)c2ccc(Cl)cc2)CC1` (configuration not stated), 50.1%; to `O=C(NCCN1CCOCC1)c1scnc1Cl`, 23.7%. To `O=C(COCCOc1ccccc1)NC1CCN(C(=O)C2CC2)CC1` belongs 29.9%; to `CCc1noc(CNCC2CCCN2c2cccnn2)n1` (configuration not stated), 19.5%; to `CN(CCc1ccccc1)C(=O)CN1C(=O)OC[C@@H]1c1ccccc1`, 36.9%. To `O=c1[nH][nH]cc1-c1ccnc(NCCN2CCCC2)n1` belongs 25.3%; to `CN1CCCC(c2cccc(-c3cccc(C(F)(F)F)c3)n2)C1` (configuration not stated), 45.2%.

Turning to `O=c1[nH]cc(N2CCOCC2)c(=O)[nH]1`, the INHIBITION amounted to -56.8%. For `Cc1nn(C)cc1CN(C)C(=O)c1ccncc1`, the INHIBITION turned out to be 69.9%.

For the compound `Cc1cc(C(=O)NC2CCN(CC(N)=O)CC2)nn1C(C)(C)C`, the INHIBITION came to -1.54%. To `Cc1ccnc(NCc2ccccc2N2CCOCC2)n1` belongs 46.3%; to `Cc1ccn(-c2ccccc2NCc2cscn2)n1`, 52.4%; to `COCCc1noc(CN2CCOC(Cn3nc(C)cc3C)C2)n1` (configuration not stated), 14.4%. On to `c1cc(CNCc2ccnc(N3CCCC3)c2)c2c(c1)OCCCO2`, for which the INHIBITION amounted to 98.3%. To `CCc1nnc(S(=O)(=O)Cc2cc(Cl)c3c(c2)OCO3)n1C` belongs 24.8%; to `CC(O)(CNc1ccc(Cl)c(C#N)n1)c1ccsc1` (configuration not stated), -20.3%.

Turning to `Cc1cccc(CN2CCCC3(CCC(=O)N3CCN(C)C)CC2)n1` (configuration not stated), the INHIBITION is -6.05%. To `CN(C)CCN(Cc1cccc(F)c1)C(=O)c1ccc2nccn2c1` belongs 2.91%; to `CC(C)Cn1cc2nc(N3CCC(O)CC3)[nH]cc-2c1=O`, 66.5%.

On to `Cc1ccc(C(=O)Nc2ccc(N(C)C)cn2)n1C`, for which the INHIBITION was found to be -75.9%. To `O=C(NCc1cccnc1)C1=NOC2(CCCN(CCO)C2)C1` (configuration not stated) belongs 60.1%. To `CC(=O)Nc1nc(C(=O)NCc2ccnc(N3CCCC3)c2)cs1` belongs 9.14%.

As to `CC(C)N1CCOC(Cc2nn3c(Cc4ccccc4)nnc3s2)C1` (configuration not stated), the INHIBITION worked out at 45.5%. To `CCC1=N[C@@]2(CC[C@@H]3CN(Cc4ccccc4F)C[C@@H]32)C(=O)N1CC` belongs 13.5%; to `Cc1ccc(CN2CC3(CCNCC3)CCC2=O)c(F)c1F`, 71.1%. To `Cc1ccc(CN(Cc2ccncc2)C2CCN(C)CC2)s1` belongs -6.73%; to `Cn1ccnc1-c1nccn1-c1cccc(CN2CCCC2)c1`, 39.9%; to `CCC1c2ccsc2CCN1C(=O)NCc1ccnc(N(C)C)c1` (configuration not stated), -0.44%. To `c1cc(CN2CCC(c3nnc4n3CCCCC4)CC2)c2nonc2c1` belongs 64.4%; to `O=C(C1CC1)N1CCCC(c2nc(O)cc(-c3ccncc3)n2)C1` (configuration not stated), 47.2%.

As for `CCc1cc(C(=O)N[C@H]2CN(CCS(C)(=O)=O)C[C@@H]2C2CC2)[nH]n1`, the INHIBITION was found to be 55%. In the case of `Cn1c(C(=O)N2CC[C@@]3(O)CCCC[C@H]3C2)cc2ccccc21`, the INHIBITION was found to be -9.51%. To `Cc1nc(N)cc(C2CN(C(=O)c3cscn3)CCO2)n1` (configuration not stated) belongs 35%. To `Cc1c(C)n(Cc2ccccn2)c2nc3c(c(N)c12)CCCCC3` belongs 55.3%; to `COc1cc2c(nn1)CCN(Cc1noc(CC(C)C)n1)C2`, 17.4%. To `CC1(CO)COC(Cc2ccc(Cl)cc2)=N1` (configuration not stated) belongs 0.29%.

Turning to `CN(C)CCN1CCOCC2(CCCN(C(=O)c3cccn3C)C2)C1` (configuration not stated), the INHIBITION is 47.9%. Consider `Cc1cc(C)n(CC2CCCN2CC(=O)Nc2cc(C(C)C)no2)n1` (configuration not stated), for which the INHIBITION came to -6.44%.

As for `Cc1ccc(Oc2nccnc2C2CCN(C(=O)C(C)(C)N)CC2)cc1`, the INHIBITION amounted to 33.7%.

Regarding `COc1ccc2c(c1)CCCN2C(=O)CN1CCOC(CN(C)C)C1` (configuration not stated), the INHIBITION was 3.68%.

With `CN1CCN(Cc2cscn2)CC(C(=O)N(C)C)C1` (configuration not stated), the INHIBITION was determined as 43.8%. Take `COc1ccc(C(=O)NC2CC2)c(OC2CCN(CC3CC3)CC2)c1`: the INHIBITION is recorded as 26.7%. To `Cc1nnc(C(C)NCC2(c3ccc(Cl)cc3)CCCC2)o1` (configuration not stated) belongs 18.2%; to `Cc1cc(C2CCN(C(=O)c3cnn(C)c3)CC2)ccn1`, -4.51%; to `CC(C)(C)C1CCC(O)(CNC(=O)CCS(C)(=O)=O)CC1` (configuration not stated), -23.2%.

Consider `CO[C@@H]1CCN(Cc2c(C)noc2C)[C@@H]2CN(Cc3ccco3)C[C@@H]21`, for which the INHIBITION was 35.5%. To `Cc1sc2nc(CCN)nc(N3CCS(=O)(=O)CC3)c2c1C` belongs 31.3%; to `O=S(=O)(c1ccccc1)N1C2CCC(O)(CC2)C1CN1CCOCC1` (configuration not stated), 23.7%. To `CC(Cn1cccn1)NC(=O)CCC(=O)c1cccs1` (configuration not stated) belongs -13.5%; to `Cc1nc[nH]c1CN1CCOC(c2ccc(Cl)c(Cl)c2)C1` (configuration not stated), 69.4%; to `CNC(=O)[C@@H](c1ccccc1OC)N1CCC[C@H]1C(=O)N1CCC1`, -37.8%. With `CCc1nc(CN2CCCC(Nc3ncnc4ccsc34)C2)no1` (configuration not stated), the INHIBITION is on record as 88.5%. In the case of `O=C(O)CCc1ccc(S(=O)(=O)Nc2cnn(CC(F)(F)F)c2)cc1`, the INHIBITION is on record as 28.1%.

As to `Cc1cnc(-c2nc(O)c3c(n2)CN(C(=O)C2CCCO2)CC3)cn1` (configuration not stated), the INHIBITION is reported as 9.05%. To `O=S1(=O)C[C@@H]2[C@H](C1)N(Cc1ncc[nH]1)CCN2CCCc1ccccc1` belongs 34.275%; to `Cn1cnc2c1C(COCC1CCOCC1)CN(C(=O)C1CC=CC1)C2` (configuration not stated), 45.1%; to `O=c1cc(N2CCCCC2)cnn1Cc1noc(C2CCCO2)n1` (configuration not stated), -27.1%. To `CSc1ccc(CCNC(=O)Cc2c(C)n[nH]c2C)cc1` belongs 40.3%.

`COC1COC2(CCN(Cc3cccc(C#N)c3)CC2)C1` (configuration not stated): the INHIBITION came out at -23.8%. To `Cc1ccc(N2CC[C@H]3OCC[C@@]3(C(=O)N(C)C)C2)nn1` belongs 24.3%.

In the case of `Cc1cc(C[C@@H]2COC[C@H]2NCc2ccccc2C(F)(F)F)on1`, the INHIBITION is listed as 50%. For the compound `N#Cc1cccc(C(=O)N2CCCC(C(=O)CCc3ccccc3)C2)c1` (configuration not stated), the INHIBITION turned out to be -8.66%. To `CN1CCOC(CNCc2coc(-c3cccc(Cl)c3)n2)C1` (configuration not stated) belongs 33.7%; to `CCc1nc2c(N3CCC4(CC3)CC(=O)N(CC(C)C)C4)ncnc2o1`, 87.2%. To `OC(CN1CCC(CNCc2ccccn2)CC1)c1ccccc1` (configuration not stated) belongs -36.1%; to `COc1cccc(C(=O)NC(C)CCN2CCOCC2)c1F` (configuration not stated), 34.1%. To `CC1N(C)C(=O)COC12CCN(C(=O)Cc1ccsc1)CC2` (configuration not stated) belongs 77.7%.

On to `CC(O)CC(C)(C)CNS(=O)(=O)c1cccc(Cl)c1C#N` (configuration not stated), for which the INHIBITION is 53.5%.

In the case of `Cc1cccc(COC2COC3(CCN(Cc4ccoc4)CC3)C2)n1` (configuration not stated), the INHIBITION worked out at 11.4%.

Consider `O=C(NCC1(O)CCOCC1)c1ccn(-c2ccccc2F)n1`, for which the INHIBITION was -14.9%. As to `CCc1nc(C)cc(N2CCCC(C(=O)c3ccc(OC)cc3C)C2)n1` (configuration not stated), the INHIBITION worked out at 83.9%. To `Cc1cccnc1CCNC(=O)CC1C(=O)NCCN1CCC(C)C` (configuration not stated) belongs -23%; to `CCOCC(=O)NCC1CCN(Cc2ccsc2)CC1`, 60%. To `CC(C)N1c2sc(-c3ccsc3)nc2CC1C(=O)NC1CC1` (configuration not stated) belongs 26.5%; to `Cc1cc(C(=O)N2CCCN(Cc3nccn3C(C)C)CC2)no1`, -6.35%; to `COc1cc(C)c(C)cc1S(=O)(=O)N(C)CC(=O)Nc1ccon1`, 27.4%. To `CS(=O)(=O)NC[C@]12COC[C@H]1CN(C(=O)N1CCCC1)C2` belongs 21.3%; to `Cc1cc(NC(=O)NC(C)(C)c2nc(C)c(C)s2)no1`, 29.1%; to `CNC(=O)c1sc2ccccc2c1CC1CCCN1Cc1cnc(C)s1` (configuration not stated), 24.69%. For the compound `CC(Cn1cc(Br)cn1)C(=O)Nc1ccc(C(N)=O)cc1` (configuration not stated), the INHIBITION amounted to 72.7%. To `Cc1cnn(CC2CCCCN2C(=O)c2cnc3n[nH]c(C)c3c2)c1` (configuration not stated) belongs -14%; to `CN(C)C(=O)CN1CCC2(CC1)CC(=O)c1ccc3ccccc3c1O2`, 41.1%; to `CC(C)n1ccnc1CN1CCCN(C(=O)c2cscn2)CC1`, 54.9%. To `CCCc1noc(CNc2ccc(C(=O)N3CCCC3)cc2C)n1` belongs 12.7%.

The record behind these values is ChEMBL document CHEMBL4513216, “Probing the Open Global Health Chemical Diversity Library for Multistage-Active Starting Points for Next-Generation Antimalarials” (ACS Infect Dis, 2020).
